Source: PubChem BioAssay (Tox21)
Where “and” joins values, the source holds several entries; their conditions need not be identical. Identical values can stand only once. Inconclusive results are not listed. Entries that show only a call come without a potency. The source holds several records for some structures; these can differ, active in one and inactive in another. Calls of active or inactive are those of the source. Unless noted, the call rests on the fitted dose curve.

Legend:
[1] = qHTS assay to identify small molecule agonists of the vitamin D receptor (VDR) signaling pathway - cell viability counter screen (AID 743224; active means well fitted curve in the direction sought with a large enough effect in the repeat runs; an effect the other way counts as inactive or inconclusive; further: series mostly up to about 63 µM; nearly all actives have a fitted effect of over 50% in size)
Procedure, shortened: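 VDR-bla cell line, quantitative HTS format; 16 h compound incubation (37C, 5% CO2); ATP-based CellTiter-Glo luminescence measured in the reporter assay wells.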

[2] = qHTS assay to identify small molecule antagonists of the vitamin D receptor (VDR) signaling pathway - cell viability counter screen (AID 743225; active means well fitted curve in the direction sought with a large enough effect in the repeat runs; an effect the other way counts as inactive or inconclusive; further: nearly all actives have a fitted effect of over 50% in size)
Procedure, shortened: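 VDR-bla HEK 293T cells, 4 h pre-incubation at 37C, then compound plus 1-alpha,25-dihydroxyvitamin D3 (3 nM final) for 16 h. After the beta-lactamase FRET read, CellTiter-Glo was added to the same wells; luminescence after 30 min at room temperature.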

[3] = qHTS assay to identify small molecule agonists of the NFkB signaling pathway (AID 1159509; active means well fitted curve in the direction sought with a large enough effect in the signal ratio in the repeat runs, not every such curve was filed as active; the % refers to the signal ratio; further: series mostly up to about 61 µM)
Procedure, shortened: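 After overnight attachment, reporter cells received test compounds, DMSO or positive controls and were incubated 5 hr at 37 C. FRET substrate was then added for 1.5 hr at room temperature before dual-emission fluorescence reading.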

[4] = qHTS assay to identify small molecule agonists of the NFkB signaling pathway - cell viability counter screen (AID 1159515); further: series mostly up to about 61 µM; nearly all actives have a fitted effect of over 55% in size
Procedure, shortened: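 Viability in NFkB-bla ME-180 cells was measured by CellTiter-Glo luminescence, 30 min room temperature, in wells already treated 5 hr with compounds and read for reporter FRET.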

[5] = qHTS assay to identify small molecule agonists of the endoplasmic reticulum stress response signaling pathway (AID 1159516; active means well fitted activation curve with a large enough effect in the signal ratio in the repeat runs, not every such curve was filed as active; the % refers to the signal ratio)
Procedure, shortened: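 ER stress element reporter (bla) in HeLa. 1,500 cells/well, overnight attachment; 5 hr compound; 2 hr RT substrate; dual-emission fluorescence.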

[6] = qHTS assay to identify small molecule agonists of the endoplasmic reticulum stress response signaling pathway - cell viability counter screen (AID 1159517);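 further: HeLa cells carrying an ER stress response element beta-lactamase reporter; series mostly up to about 61 µM; nearly all actives have a fitted effect of over 50% in size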
Procedure, shortened: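 Counter-screen wells were identical to the reporter wells. Cells were plated at 1,500 per well and dosed for 5 hr, then read for luminescence 30 min after CellTiter-Glo addition.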

[7] = qHTS assay to identify small molecule antagonists of the retinoid-related orphan receptor gamma (ROR-gamma) signaling pathway - cell viability counter screen (AID 1159520; active means well fitted curve in the direction sought with a large enough effect in the repeat runs; an effect the other way counts as inactive or inconclusive; further: nearly all actives have a fitted effect of over 50% in size; further: potency means the concentration at half of the fitted maximal effect)
Procedure, shortened: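 Tet-on ROR gamma CHO cells were given compounds for 2 hr, then doxycycline hyclate at 1 uM final, and incubated 16 hr at 37 C. Viability was measured as ATP content by CellTiter-Glo luminescence.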

[8] = molecular target: Nuclear receptor ROR-gamma (Homo sapiens) (UniProt P51449); test: qHTS assay to identify small molecule antagonists of the retinoid-related orphan receptor gamma (ROR-gamma) signaling pathway (AID 1159521; active means well fitted curve in the direction sought with a large enough effect in the repeat runs; an effect the other way counts as inactive or inconclusive)
Procedure, shortened: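 Tet-on RORγ CHO cells carrying a ROR response element–luciferase reporter were pretreated with compounds for 2 h, then induced with 1 uM (final) doxycycline hyclate for 16 h at 37 C. Antagonism was read as decreased ONE-Glo luminescence.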

[9] = qHTS assay to identify small molecule agonists of the AP-1 signaling pathway - cell viability counter screen (AID 1159525); further: nearly all actives have a fitted effect of over 55% in size
Procedure, shortened: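 AP-1-bla ME-180 cells in Opti-MEM with 0.5% dialyzed FBS, compound exposure 5 h at 37 C in 15-point titration. Viability read in the same wells as ATP content by CellTiter-Glo luminescence, normalised to tetra-n-octylammonium bromide and DMSO controls.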

[10] = qHTS assay to identify small molecule agonists of the AP-1 signaling pathway (AID 1159526)

| Compound | Potency [1] | outcome [2] | outcome [3] | outcome [4] | outcome [5] | outcome [6] | Potency [7] | Potency [8] | Potency [9] | outcome [10] | activity, negative = cytotoxicity [7] | activity change, negative = inhibition [8] | viability change, negative = cytotoxic [9] | activation [10] |
| --- | --- | --- | --- | --- | --- | --- | --- | --- | --- | --- | --- | --- | --- | --- |
| CCCCC(CC)COC(=O)CCCCC(=O)OCC(CC)CCCC (stereo unspecified) | inactive | inactive | inactive | inactive | inactive | inactive | inactive | inactive | inactive | inactive | – | – | – | – |
| O=C(CC(C(=O)OC1CCCCC1)S(=O)(=O)O)OC1CCCCC1 (stereo unspecified) | inactive | inactive | inactive | inactive | inactive | inactive | inactive and 53.8 µM (active) | inactive | inactive | inactive | – | – | – | – |
| CC(O)COCC(C)O (stereo unspecified) | inactive | inactive | inactive | inactive | inactive | inactive | inactive | inactive | inactive | inactive | – | – | – | – |
| CCCCCCCCCCCCc1ccccc1 | inactive | inactive | inactive | inactive | inactive | inactive | inactive | inactive | inactive | inactive | – | – | – | – |
| CC1=CCC2CC1C2(C)C (stereo unspecified) | inactive | inactive | inactive | inactive | inactive | inactive | inactive | inactive | – | inactive | – | – | – | – |
| c1ccc2scnc2c1 | inactive | inactive | inactive | inactive | inactive | inactive | inactive | inactive | inactive | inactive | – | – | – | – |
| C[C@H]1C[C@H]2[C@@H]3CCC4=CC(=O)C=C[C@]4(C)[C@@]3(F)[C@@H](O)C[C@]2(C)[C@@]1(O)C(=O)CO | – | – | inactive | inactive | inactive | inactive | inactive | inactive | – | inactive | – | – | – | – |
| O=C(OCCOCCOC(=O)c1ccccc1)c1ccccc1 | inactive | inactive | inactive | inactive | inactive | inactive | inactive | inactive | inactive | inactive | – | – | – | – |
| Nc1cc([N+](=O)[O-])ccc1O | inactive | inactive | inactive | inactive | inactive | inactive | inactive | inactive | inactive | inactive | – | – | – | – |
| CC1=CC(=O)NS(=O)(=O)O1 | inactive | inactive | inactive | inactive | inactive | inactive | inactive | inactive | inactive | inactive | – | – | – | – |
| CCN(CC)CCCC(C)Nc1ccnc2cc(Cl)ccc12 (stereo unspecified) | inactive | inactive | inactive | inactive | inactive | inactive | – | – | – | – | -1.33% [at 8.39 µM] (inactive) and 0.877% [at 19 µM] (inactive) | 0.0918% [at 8.39 µM] (inactive) and -4.56% [at 19 µM] (inactive) | 0.716% [at 6.97 µM] (inactive) and 1.22% [at 15.8 µM] (inactive) | 0.84% [at 6.97 µM] (inactive) and -1.42% [at 15.8 µM] (inactive) |
| CCCCN(CCCC)CCCC | inactive | inactive | inactive | inactive | inactive | inactive | inactive | inactive | inactive | inactive | – | – | – | – |
| CCCCCCCCCC | inactive | inactive | inactive | inactive | inactive | inactive | inactive | inactive | inactive | inactive | – | – | – | – |
